Screens as filed in PubChem.
An excerpt weighted towards active compounds, which were near 1.4% of everything screened.
FBPA Giardia inh: qHTS Assay for Inhibitors of Fructose-1,6-bisphosphate Aldolase from Giardia Lamblia. purified Giardia FBPA. Potency, µM (top dose mostly 59.6 µM), for inactives: top-dose activity, negative = inhibition, usual class: inhibitors. actives 0.71% (n = 290,000). AID 2451, 2010; also: nearly all actives have a fitted effect of over 55% in size
Target sequence (A8B2U2 whole entry, looked up): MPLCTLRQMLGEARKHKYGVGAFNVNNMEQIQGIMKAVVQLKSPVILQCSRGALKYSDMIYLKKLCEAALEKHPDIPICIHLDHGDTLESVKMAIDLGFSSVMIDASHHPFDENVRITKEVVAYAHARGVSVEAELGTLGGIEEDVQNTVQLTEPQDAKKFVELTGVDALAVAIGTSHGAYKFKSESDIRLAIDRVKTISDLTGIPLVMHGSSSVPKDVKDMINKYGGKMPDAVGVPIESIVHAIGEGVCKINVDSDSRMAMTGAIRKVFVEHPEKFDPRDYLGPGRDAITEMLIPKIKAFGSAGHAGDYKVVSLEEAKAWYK
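40 nM FBPA preincubated 10 min at RT with compound (up to 57.5 uM final), then substrate plus GAPDH/TPI/NAD/arsenate coupling and diaphorase/resazurin added. Fluorescence read after 20 min at RT, 525/598 nm.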
AmpC no deterg: qHTS Inhibitors of AmpC Beta-Lactamase (assay without detergent). actives 0.52% (n = 330,000). AmpC nitrocefin hydrolysis, absorbance 480 nm, 0.0001% Triton. P00811. Potency, µM (top dose mostly 57.1 µM), for the others: at the highest dose activity change, negative = inhibition, usual class: inhibitors;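 also: plate controls were no compound for no effect and no enzyme for full effect; nearly all actives have a fitted effect of over 20% in size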
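20 mM phosphate pH 7.0 + 0.01% (detergent screen) or 0.0001% Triton X-100; 5.3 nM AmpC reagent; cpd preinc 15 min RT; nitrocefin (800 uM stock) to start; A480 q20 s × 4 min; Activity was normalised to no-enzyme and no-compound control wells.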
TbPYK inhibitor: qHTS of Trypanosoma Brucei Inhibitors | pyruvate kinase (Trypanosoma brucei), Q57TT1 | AID 624173, 2012 | Potency, µM (titrated, usually from 76.8 µM), inactives show at the highest dose activity, negative = inhibition, usual class: inhibitors | actives 0.12% (n = 410,000) | TbPYK enzyme, Kinase-Glo Plus ATP luminescence, 45 min; also: nearly all actives have a fitted effect of over 50% in size
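T. brucei PYK with substrate was exposed to pin-transferred compounds across a concentration series, then started with 130 uM ADP (final). After 45 min at room temperature, Kinase-Glo Plus luminescence was read, normalized and curve-fitted.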
LmPK inh: qHTS Assay for Inhibitors of Leishmania Mexicana Pyruvate Kinase (LmPK). Potency, µM (doses to about 57.5 µM), without a hit: at the top dose activity change, negative = inhibition, most hits filed as inhibitors. Q27686. purified LmPK, Kinase-Glo ATP luminescence, 1 h. actives 0.37% (n = 290,000)
Target sequence (Q27686 whole entry, looked up): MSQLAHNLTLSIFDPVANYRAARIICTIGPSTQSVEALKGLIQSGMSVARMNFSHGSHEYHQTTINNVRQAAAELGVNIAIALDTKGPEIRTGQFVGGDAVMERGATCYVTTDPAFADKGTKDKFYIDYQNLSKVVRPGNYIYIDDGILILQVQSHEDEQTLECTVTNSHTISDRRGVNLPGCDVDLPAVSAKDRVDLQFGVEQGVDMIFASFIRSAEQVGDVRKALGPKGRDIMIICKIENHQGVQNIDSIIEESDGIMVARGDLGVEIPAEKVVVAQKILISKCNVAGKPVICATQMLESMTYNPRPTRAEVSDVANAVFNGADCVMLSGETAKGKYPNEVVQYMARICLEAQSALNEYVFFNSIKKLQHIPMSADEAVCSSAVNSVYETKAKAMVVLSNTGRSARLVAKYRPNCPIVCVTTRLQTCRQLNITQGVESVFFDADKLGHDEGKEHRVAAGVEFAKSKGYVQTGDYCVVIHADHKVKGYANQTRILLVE
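Purified LmPK (0.1 nM) converted ADP (0.1 mM) to ATP with PEP (0.5 mM) in imidazole buffer pH 7.2 with KCl and MgCl2, 1 h at room temperature. ATP was read by Kinase-Glo luminescence; data normalized to uninhibited and no-enzyme controls.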
RE007 growth inh: qHTS Assay for Inhibitors of the HIV-1 protein Vpr | actives 0.21% (n = 360,000) | Potency, µM (series often up to 92.2 µM), for inactives: at the top dose activity change, negative = less growth, usual class: inhibitors | S. pombe RE007 Vpr strain, BacTiter-Glo ATP luminescence, 24 h; active = well fitted falling curve with a large enough effect; inconclusive = small, poorly fitted or top-dose-only effect; inactive = no such curve, though single readings can be large or run the other way; also: nearly all actives have a fitted effect of over 50% in size
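Fission yeast strain RE007, carrying one chromosomally integrated HIV-1 vpr copy, was seeded at OD 0.01 in PMG+AL medium with 23 nL pinned compound. After 24 h at 30 °C and 99% humidity, viability was read by BacTiter-Glo luminescence.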
AmpC detergent: qHTS Inhibitors of AmpC Beta-Lactamase (assay with detergent); P00811; Potency, µM (titrated, usually from 114 µM), for the others: top-dose activity change, negative = inhibition, actives largely listed as inhibitors; actives 0.041% (n = 370,000); AmpC hydrolysis of nitrocefin, absorbance 480 nm, 0.01% Triton;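 also: 0% = no-compound wells and -100% = no-enzyme wells; nearly all actives have a fitted effect of over 25% in size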
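AmpC (5.3 nM in the dispensed reagent) in 20 mM phosphate pH 7.0 with 0.01% (detergent screen) or 0.0001% Triton X-100 was preincubated with compounds for 15 min at room temperature. Nitrocefin was then added from an 800 uM solution, and hydrolysis was followed at 480 nm.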
The depositor's hits bear a star; ? = inconclusive; . = no result given; [ ] = another dose, or the depositor's remark. Unless noted, calls follow the shape of the dose curve; as a rule, active = well fitted curve in the direction sought with a large enough effect; inconclusive = small, poorly fitted or top-dose-only effect, or another doubt; inactive = no such curve, though single readings can be large; an effect the other way counts as inactive or inconclusive. Unless noted, % is scaled to controls: 0 for no effect and ±100 for the full control effect; potency is read from the fitted curve at half-maximal effect.

SMILES | FBPA Giardia inh | AmpC no deterg | TbPYK inhibitor | LmPK inh | RE007 growth inh | AmpC detergent
O=C(Oc1cccc2cccnc12)c1cccc(N2C(=O)C3C4CCC(C4)C3C2=O)c1 (stereo not drawn) | -20.3% | 0.9% | ? | 1.0% | 15.8µM* | -5.2%
Cc1ccc(NC(=O)c2cc(S(=O)(=O)NC3CCCCC3)ccc2F)cc1Cl | . | . | 0.8% | . | . | 14.7%
O=C(NCCC1CCCCN1S(=O)(=O)c1ccccc1)C(=O)NCc1ccccc1F (stereo not drawn) | . | -14.0% | -2.2% | . | -6.5% | -4.9%
O=C1CC(Sc2nnc(-c3ccccc3)o2)C(=O)N1c1ccccc1 (stereo not drawn) | 0.4% | -20.2% | -20.5% | 4.1% | 15.8µM* | -4.3%
Cc1cccc(-n2c(CNC(=O)Cc3ccccc3)n[nH]c2=S)c1 | -18.6% | -8.6% | ? | -1.9% | 7.5% | ?
CCN(C(=O)c1cn(CC(C)C)c(=O)c2cc(OC)c(OC)cc12)c1cc(OC)ccc1OC | . | . | 2.1% | . | . | -4.0%
COC1=CC(=O)C=C(OC)C1=O | 7.06µM* | . | ? | . | -14.7%[18.4 µM] | .
CCN(CC)CCOC(=O)c1ccc(NC(=O)c2cc3c(=O)n(CC)c4ccccc4c3s2)cc1 | . | . | -3.3% | . | . | -12.2%
COc1ccc(N=Cc2c(O)c3ccccc3oc2=O)cc1 | -4.7% | -22.7% | -15.7% | 15.8µM* | -8.5% | -12.1%
CCC1=NN2C(=N)/C(=C\c3cccn3-c3ccc(OC)cc3)C(=O)N=C2S1 | 19.0% | -52.8% | 3.8% | 9.7% | -4.8% | ?
O=C1/C(=C/c2cccs2)Cc2ccccc21 | 1.6% | -16.1% | 5.8% | ? | ? | -1.6%
Cc1ccc(NC(=S)NCCSc2ccc(Cl)cc2)cc1 | -6.3% | -36.3% | -2.1% | 11.6% | -6.3% | -4.1%
Cn1nnnc1SCC1=C(C(=O)O)N2C(=O)[C@@H](NC(=O)[C@H](OC=O)c3ccccc3)[C@H]2SC1 | . | . | 0.3% | . | . | .
CCOC(=O)C1CCCN(C(=O)Cn2nc(CC)n3c(cc4occc43)c2=O)C1 (stereo not drawn) | . | . | -2.5% | . | . | 22.4%
O=[N+]([O-])c1ccc(O)c2ncccc12 | 19.9µM* | 69.0% | 3.3% | -1.4% | -10.4% | -2.0%
COc1ccc2c3c1OC1C(O)C=CC4C(C2)[N+](C)(C)CCC341 (stereo not drawn) | -27.8% | ? | ? | -3.5% | 2.5% | 39.8µM*
COc1ccc2cc3c(N)c(C(=O)NCc4ccco4)sc3nc2c1 | -1.3% | 0.316µM* | -0.1% | 4.3% | -15.8% | 0.2%
COc1ccc(OC)c(-c2c3cc(O)c(=O)cc-3oc3cc(O)c(O)cc23)c1 | ? | 28.2µM* | ? | -22.2% | ? | -3.9%
CCN(CC)c1ccc(C(=C2C=CC(=[N+](CC)CC)C=C2)c2ccccc2)cc1 | 17.7µM* | . | ? | . | 4.47µM* | .
Cc1nn(-c2ccccn2)c2c1-c1nc(N3CCOCC3)ncc1CC2 | ? | -2.9% | -11.3% | 4.9% | -7.9% | 8.2%
O=[N+]([O-])c1ccc(S(=O)(=O)c2cccc(C(F)(F)F)c2)nc1 | . | . | 1.7% | . | 39.8µM* | .
O=C(CSc1nc2c([nH]c3ccccc32)c(=O)n1-c1cccc(Cl)c1)c1ccccc1 | . | . | -8.1% | . | . | 4.0%
O=S(=O)(c1ccc(-c2csc(=Nc3ccc(OC(F)(F)Cl)cc3)n2CCCO)cc1)N1CCCC1 | . | . | -6.2% | . | . | 2.9%
NNC(=O)CSc1c(-c2cccs2)[nH]c2ccccc12 | 8.9% | 14.1µM* | -6.0% | 0.3% | -19.8% | ?
Cc1cc(C)c2oc(-c3ccc(C)c(NC(=O)/C=C/c4ccco4)c3)nc2c1 | . | . | ? | . | . | -3.3%
SMILES | FBPA Giardia inh | AmpC no deterg | TbPYK inhibitor | LmPK inh | RE007 growth inh | AmpC detergent
CN(C)CCOC1=Cc2ccccc2Sc2ccc(Cl)cc21 | . | . | -3.8% | . | . | .
CC(=O)Nc1ccc(NC(=O)Nc2ccc3c(c2)N(C)C(=O)CS3)cc1 | 18.2% | -47.6% | 6.4% | 0.6% | 4.5% | 2.4%
COc1ccc(-c2coc3cc(O)ccc3c2=O)c(O)c1O | 17.7µM* | . | . | . | . | .
CCOC(=O)c1ccc(NC(=O)c2ccc(=O)n(Cc3cccc(C)c3)c2)cc1 | . | . | 2.5% | . | . | 0.2%
O=[N+]([O-])c1cc(-c2ncccn2)c([N+](=O)[O-])s1 | 15.8µM* | -16.5% | -26.5% | -14.5% | ? | -10.1%
COc1ccc(OC)c2c1sc(=NC(=O)c1ccco1)n2C | -0.4% | -36.6% | 0.3% | 14.7% | 6.6% | ?
COc1ccccc1CNC(=O)c1cnc2sc(N3CCCCCC3)nn2c1=O | . | . | -1.8% | . | . | -1.3%
O=C1C=CC(=Nc2ccc3c(c2)Cc2ccccc2-3)O1 | . | . | -1.3% | . | 28.2µM* | .
Cc1ccc(N2C(=O)C3C4C=CC(CNC(=S)N5CCN(c6ccccn6)CC5)(O4)C3C2=O)cc1 (stereo not drawn) | -5.9% | -2.1% | -10.2% | 0.4% | 3.98µM* | 0.3%
O=c1c2oc3ccccc3c2[nH]c(=S)n1-c1ccccc1 | 1.7% | -25.5% | -31.5% | -6.6% | . | -2.9%
C=CCC1(O)CCC2C3CCC4=CC(=O)CCC4=C3C=CC21C (stereo not drawn) | . | . | -15.6% | . | . | .
CC(C)Sc1ncc(Cl)c(C(=O)Nc2ccc(S(=O)(=O)N3CCCCC3C)cc2)n1 (stereo not drawn) | . | . | -8.2% | . | . | 18.0%
O=[N+]([O-])c1cccc(-c2ccc(/C=N/NC(=S)Nc3ccccc3)o2)c1 | 9.0% | ? | 0.0% | -0.3% | -2.8% | ?
Cc1nc2nc(-c3cccs3)cn2nc1C | -16.8% | -4.1% | -13.6% | 28.2µM* | ? | ?
c1ccc2c(Cc3c[nH]c4ccccc34)c[nH]c2c1 | -1.9% | . | . | . | . | .
CC1CCC/C(=C\Nc2ccc(O)cc2)C1=O (stereo not drawn) | 7.92µM* | -24.5% | -26.4% | 0.9% | 4.0% | ?
COCCn1c(C23CC4CC(CC(C4)C2)C3)n[nH]c1=S | 0.4% | 0.0% | 7.94µM* | -26.7% | 17.1% | -2.2%
O=[N+]([O-])c1ccc(C=Nc2cccc3ccccc23)s1 | ? | -30.3% | -12.7% | 0.6% | 22.4µM* | -13.6%
CC1CCN(S(=O)(=O)c2ccc(NC(=O)C3CSC4(C)CCC(=O)N34)cc2)CC1 (stereo not drawn) | . | 14.1µM* | 1.5% | . | -7.8% | ?
O=c1c(Cc2ccccc2)c(O)c2cccc3c4c(n1c23)CCCC4 | -0.5% | 7.94µM* | -14.3% | 4.6% | -15.3% | -0.3%
COc1cccc(-c2cn3nc(C)c(C)nc3n2)c1 | -0.1% | 26.8% | -27.9% | 12.6µM* | ? | ?
